PubChem BioAssay AID1508619 (National Center for Advancing Translational Sciences (NCATS), 2020)
Inconclusive results are not listed. Entries that show only a call come without a potency. The source made the active and inactive calls. Calls follow the shape of the dose curve; as a rule, active = well fitted inhibition curve with a large enough effect; inconclusive = small, poorly fitted or top-dose-only effect; inactive = no such curve, though single readings can be large or run the other way.

assay: Counterscreen qHTS for Identification of Calcium Integrin Binding Protein 1 (CIB1) Competitor; conditions: series mostly up to 114 µM
Description: Assay Provider: Ulhas P. Naik, PhD
Sidney Kimmel Medical College
Thomas Jefferson University, Philadelphia, PA
Primary function of platelets is to maintain hemostasis. At the site of vascular injury, platelets adhere to adhesive proteins such as collagen and von Willebrand factor. Adherent platelets are activated and generate soluble platelet agonists such as thrombin, ADP and thromboxane A2. Following exposure of circulating platelets to these agonists, results in platelet shape change, granule secretion and activation of platelet integrin alphaIIb-beta3. Ligand binding to activated integrin alphaIIb-beta3 triggers outside-in signaling, leading to platelet aggregation, stabilization of platelet plug, and clot retraction. Upon atherosclerotic plaque rupture also causes platelet plug formation, which underlies a number of cardiovascular diseases such as myocardial infraction and stroke. A number of anti-platelet drugs such as aspirin, clopidogrel, prasugrel, vorapaxar, and eptifibatide are currently available to prevent the thrombotic complications. However, these anti-platelet agents have several limitations including inherent variability in individual responses, developing resistance, and serious bleeding side effects. For these reasons they are not suitable for long-term protection. Based on the experiences with current anti-platelet drugs, it appears that the most useful therapeutic approach is to intersect the secondary responses such as integrin outside-in signaling or recruitment of platelets by TxA2 and secreted ADP. Compounds, which can largely preserve the primary hemostatic function of platelets but inhibit secondary response will be most desired therapeutic agents for treatment of cardiovascular disease.
CIB1 is a calcium integrin binding protein, which specifically interact with the alphaIIb subunit of integrin alphaIIb-beta3. Binding of CIB1 to alphaIIb regulates the outside-in signaling in platelets, which is needed for thrombus stabilization and thrombus growth. […] Therefore, we propose that discovery of a small molecule that can prevent the association of CIB1 and alphaIIb-beta3 will be a potential anti-platelet agent that can block the thrombus formation without undue effect on hemostasis.
To develop fluorescence polarization (FP) assay using fluorescently labeled alphaIIb peptide and CIB1 protein. Using FP assay characterize the binding affinity, competitive inhibition, and acceptable Z factor (0.5 to1) in order to perform the HTS to identify small molecule compound that can prevent CIB1 binding to platelet integrin alphaIIb-beta3. Active compounds were re-acquired and validated using confirmatory and counterscreens (using 100 nM scrambled peptide).
[1] Naik MU, Nigam A, Manrai P, et al. CIB1 deficiency results in impaired thrombosis: the potential role of CIB1 in outside-in signaling through integrin alpha IIb beta 3. J Thromb Haemost. 2009;7(11):1906-1914. doi:10.1111/j.1538-7836.2009.03581.
SEQUENCE No. (1, 2, 3, etc.); […] (e.g., Cells, Incubation, Reagent, etc.); VALUE and DESCRIPTION.
1; Reagent; 3 uL; Protein or buffer (4/3x)
2; Compound; 46 nL; Control inhibitor / compound library
3; Time; 15 min; Room temperature incubation
4; Reagent; 1 uL; Fluorescent labeled peptide (4x)
5; Time; 1000 rpm; Centrifuge
6; Time; 15 min; Room temperature incubation
7; Detection; Ex 480/ Em 540; ViewLux Fluorescence Read
NOTES (numbers refer to sequence above)
1; Protein Mixture: C1B1-GST (final concentrations of 1 uM). Buffer composition: 5 mM HEPES pH 7.4, 125 mM NaCl, 5 mM CaCl2, 0.01% Tween20.
2; Control Inhibitor: unlabeled peptide (final concentration range 17.4 nM to 572 uM). Compound Library final concentration range 18.3 nM to 114 uM.
3; Room temperature incubation.
4; Fluorescent Labeled Peptide: FITC-alphaIIb (final concentration of 100 nM). Sequence of Scrambled peptide: Acetyl-[…]-FITC (purity is 95.37%).
6; Room temperature incubation.
[…]
Potency is read from the fitted curve at half-maximal effect.

Row | Compound | Potency
1 | COc1ccc(C(=O)Nc2nc(-c3ccccc3)cs2)c(NS(=O)(=O)c2ccc(C)cc2)c1 | inactive
2 | CC(O)c1ccc(-c2ccc3ncnc(N4CCOCC4)c3c2)o1 (stereo not given) | inactive
3 | Cn1cnc(-c2nccc3c(=O)[nH]c(OCCCC(F)(F)F)nc23)c1 | inactive
4 | Cc1ccc(C)n1-c1cccc(C(=O)O)c1 | inactive
5 | N#Cc1ccc(NS(=O)(=O)c2ccc(NC(=O)Cc3ccc(Cl)c(Cl)c3)cc2)cc1 | inactive
6 | C[C@H]1COC2=C1C(=O)C(=O)c1c2ccc2c1CCCC2(C)C | inactive
7 | Cc1cc(=O)oc2cc(SC3=NS(=O)(=O)c4ccccc43)ccc12 | inactive
8 | CN(C)c1cnc2c(O)cccc2c1 | inactive
9 | Cc1nc(C(=O)NCC(=O)O)c(O)c2ccc(Oc3ccccc3)cc12 | inactive
10 | COc1cc([C@H]2Oc3cc([C@H]4Oc5cc(O)cc(O)c5C(=O)[C@@H]4O)ccc3O[C@@H]2CO)ccc1O | inactive
11 | COc1ccc2c(=O)n3nc(Nc4cccc(N5CCN(C)CC5)c4)sc3nc2c1 | inactive
12 | CCCCC(CC)CN=C(N)NC(N)=NCCCCCCN=C(N)NC(N)=NCC(CC)CCCC (stereo not given) | inactive
13 | COc1cc(C(=O)NS(=O)(=O)c2ccccc2C)ccc1Cc1cn(C)c2ccc(NC(=O)OC3CCCC3)cc12 | inactive
14 | Cc1cc2c(C(C)C)c(O)c(O)c(C=O)c2c(O)c1-c1c(C)cc2c(C(C)C)c(O)c(O)c(C=O)c2c1O | inactive
15 | O=[S+]([O-])(Nc1nccs1)c1ccc(NCc2cc(Cl)cc(Br)c2O)cc1 | inactive
16 | CO[C@@]12[C@H](COC(N)=O)C3=C(C(=O)C(C)=C(N)C3=O)N1C[C@@H]1N[C@@H]12 | inactive
17 | NC(=O)c1ccc(O)c2ncccc12 | inactive
18 | O=C(O)c1ccc(O)c2ncc(-c3n[nH]nc3-c3ccccc3)cc12 | inactive
19 | O=S(=O)(c1ccc2nc(Cl)c(Cl)nc2c1)N1CCN(S(=O)(=O)c2c(F)cccc2F)CC1 | inactive
20 | O=C(Cc1ccccc1)NC(c1ccco1)c1cc(Cl)c2cccnc2c1O (stereo not given) | inactive

Row | Compound | Potency
21 | C[n+]1cc2c3c(ccc2c2ccc4cc5c(cc4c21)OCO5)OCO3 | inactive
22 | CN(C(=O)c1cccs1)c1cccnc1 | 44.7 µM (active)
23 | Cc1ccc(S(=O)(=O)Nc2cc3c(cc2C(=O)Nc2nc(-c4ccccc4)cs2)OCO3)cc1 | inactive
24 | CC(=O)NC(c1cccs1)c1cc(Br)c2cccnc2c1O (stereo not given) | inactive
25 | CC(OC(=O)c1ccc(S(C)(=O)=O)c([N+](=O)[O-])c1)C(=O)NC1C2CC3CC(C2)CC1C3 (stereo not given) | inactive
26 | C[C@@H](NCc1cc2ccccc2[nH]1)c1cccc2ccccc12 | inactive
27 | CO[C@@H]1C(N(C)C(=O)c2ccccc2)C[C@H]2O[C@]1(C)n1c3ccccc3c3c4c(c5c6ccccc6n2c5c31)C(=O)NC4=O (stereo not given in full) | 22.4 µM (active)
28 | O=C(O)Cc1ccc(CCNS(=O)(=O)c2ccc(Cl)cc2)cc1 | inactive
29 | O=C1CCCC2=C1C1(CCCOC1)N=C(Nc1nc3ccccc3o1)N2 (stereo not given) | inactive
30 | OCCOCCN1CCN(C(c2ccccc2)c2ccc(Cl)cc2)CC1 (stereo not given) | inactive
31 | Cc1ccc(Cl)cc1NC(=O)c1nc[nH]c1C(=O)Nc1nc2ccccc2[nH]1 | inactive
32 | O=C(O)C1=NC(C(=O)O)CC(C=CN2c3cc(O)c(OC4OC(CO)C(O)C(O)C4O)cc3CC2C(=O)O)=C1 (stereo not given) | inactive
33 | COC(=O)c1ccc(O)c2ncc(-c3ccc(C(=O)NCCCN(C)C)cc3)cc12 | inactive
34 | Cc1ccc([S+](=O)([O-])Nc2nn3c(=O)c4ccccc4nc3s2)cc1C | inactive
35 | N#Cc1cnc(NS(=O)(=O)c2ccc(NC(=O)Cc3ccc(F)c(Cl)c3)cc2)s1 | inactive
36 | CCCCCCCCCCCCCCCC[N+](C)(C)CCN(Cc1ccc(OC)cc1)c1ncccn1 | inactive
37 | O=Cc1c(-c2ccccc2)no[n+]1[O-] | inactive
38 | O=C(O)c1ccc(O)c2ncc(N3CCC(N4CCOCC4)C3)cc12 (stereo not given) | inactive
39 | COc1ccc(NC(=O)c2[nH]c(C)c(C(C)=O)c2C)cc1[S+](=O)([O-])Nc1ccccc1C#N | inactive
40 | Cc1ccccc1NC(=O)CN1C(=O)N/C(=C\c2cn(-c3cccc(C(=O)O)c3)cn2)C1=O | inactive
